Active and inactive are the calls of the source.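 How the source made its calls, unless noted: active means compounds whose cell count with miR-34 switched on is under 0.7 times the count with it off; inactive means the rest.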 *1 amine or outer side, *2 acyl side, *3 side chain or, on linkers, in order; H or OH if unused. Where a SMILES comes first, the peptide text is derived from it. Bridges are numbered along the chain shown (N, C = ends). Roman numbers before positions name the chains, in order. [ ]: non-standard residue; d: D form. Hexamethylenediamine = C(CCCN[*:2])CCN[*:1]; Dip = N[CH](C(=O)O)C(c1ccccc1)c1ccccc1; Chg = N[CH](C(=O)O)C1CCCCC1; NMeA = CN[CH](C)C(=O)O

Experiment [1] in a line: viability loss with induced miR-34 in A549 – imaging, A549 dox-inducible miR-34, nuclei and caspase counts, primary screen (AID 1347080). The note with it: A549 miR-34 inducible, Hoechst nuclei count, 48 h.
The nature of experiment [2]: MELAS cybrid and Rieske KO viability enhancers – cell-based, MELAS cybrids, Rieske KO mouse fibroblasts, CellTiter-Glo, primary screen (AID 1508586;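 active means mean z-score across replicates of 1.96 or higher in either the MELAS or the Rieske mutant cell line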;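 further: z relative to plate mean and SD of compound and empty wells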). Particulars: low glucose. A general note: In ATP-based viability assays light output follows the ATP content of the culture.
The mark [3] stands for this setting: stronger effect = lower value, cell number ratio, induced over uninduced.
[4] abbreviates: measured here: relative caspase fold change +Dox/-Dox.
[5] abbreviates: measured here: total cells with miR-34 induction, stronger effect = lower value.
Where [6] appears, read: measured here: total cells without miR-34 induction.
Setting [7] is: MELAS cybrid survival, CellTiter-Glo 48 h, stronger effect = higher value.
Setting [8] is: Rieske KO mouse fibroblast survival, CellTiter-Glo 72 h.
Further: test concentration not given here.

As for `O=C(O)c1ccc(N2C(=O)C(=Cc3ccc(-c4ccc([N+](=O)[O-])cc4)o3)C=C2c2ccccc2)cc1`, the fold change in experiment [1] (setting [3]) was 0.852 (inactive); in experiment [1] (setting [4]) it was 1.02. The cell count in experiment [1] (setting [5]) was 7620; in experiment [1] (setting [6]), 8950. Further, the results for the z-score in experiment [2] (setting [7]) and in experiment [2] (setting [8]) were -0.417 (inactive) and 0.868, respectively.
`CCC1OC(=O)C(C)C(OC2C[C@@](C)(OC)C(O)C(C)O2)C(C)C(OC2OC(C)CC(N(C)C)C2O)[C@@](C)(O)CC(C)[C@@H]2NC(COCCOC)OC(C2C)[C@]1(C)O` (stereo partly specified): the fold change was 0.923 (inactive) in experiment [1] (setting [3]) and 0.895 in experiment [1] (setting [4]). Moreover, the figures for the cell count in experiment [1] (setting [5]) and in experiment [1] (setting [6]) were 8840 and 9580, respectively. For the same compound, the z-score in experiment [2] (setting [7]) is -0.208 (inactive); in experiment [2] (setting [8]) it was -0.128.
As for `COc1ccc(-c2cc(=O)c3c(O)cc(OC4OC(COC5OC(C)C(O)C(O)C5O)C(O)C(O)C4O)cc3o2)cc1O` (stereo unspecified), the fold change is 0.912 (inactive) in experiment [1] (setting [3]) and 0.985 in experiment [1] (setting [4]). For the same compound, the cell count came out at 7570 in experiment [1] (setting [5]) and 8300 in experiment [1] (setting [6]). Besides, the z-score in experiment [2] (setting [7]) was -0.28 (inactive); in experiment [2] (setting [8]), 0.179.
Consider `CN1CCc2nc(C(=O)NC3CC(C(=O)N(C)C)CCC3NC(=O)C(=O)Nc3ccc(Cl)cn3)sc2C1` (stereo unspecified), for which the fold change in experiment [1] (setting [3]) was 0.965 (inactive); in experiment [1] (setting [4]), 0.478. The cell count in experiment [1] (setting [5]) came out at 8860; in experiment [1] (setting [6]) it was 9180. The z-score is -0.402 (inactive) in experiment [2] (setting [7]) and -0.373 in experiment [2] (setting [8]).
Take `CC(=O)C1CC[C@H]2[C@@H]3CCC4=CC(=O)CC[C@]4(C)[C@@H]3CC[C@]12C` (stereo partly specified): the fold change is 0.844 (inactive) in experiment [1] (setting [3]) and 1.47 in experiment [1] (setting [4]). In addition, the values for the cell count in experiment [1] (setting [5]) and in experiment [1] (setting [6]) were 7050 and 8360, respectively. Also, the z-score in experiment [2] (setting [7]) was -0.493 (inactive); in experiment [2] (setting [8]), -0.487.
In the case of `CC1C(=O)O[C@H]2C(O)C34C5CC(C(C)(C)C)C36C(O)C(=O)O[C@H]6O[C@]4(C(=O)O5)[C@@]12O` (stereo partly specified), the fold change was 0.925 (inactive) in experiment [1] (setting [3]) and 1.45 in experiment [1] (setting [4]). For the same compound, the cell count in experiment [1] (setting [5]) was 7630; in experiment [1] (setting [6]), 8250. In addition, the figures for the z-score in experiment [2] (setting [7]) and in experiment [2] (setting [8]) were -0.353 (inactive) and -0.351, respectively.
Take `Oc1ccc(OC2CCCCO2)cc1` (stereo unspecified): the fold change in experiment [1] (setting [3]) was 0.945 (inactive); in experiment [1] (setting [4]), 0.827. Besides, the values for the cell count in experiment [1] (setting [5]) and in experiment [1] (setting [6]) were 7580 and 8020, respectively. Besides, the z-score was -0.229 (inactive) in experiment [2] (setting [7]) and -0.263 in experiment [2] (setting [8]).
Take `CCOC(=O)c1ccc(N2NC(=O)C(=Cc3ccc([N+](=O)[O-])o3)C2=O)cc1`: the fold change in experiment [1] (setting [3]) was 0.912 (inactive); in experiment [1] (setting [4]), 0.455. Moreover, the cell count in experiment [1] (setting [5]) stood at 7420; in experiment [1] (setting [6]), 8150. Also, the values for the z-score in experiment [2] (setting [7]) and in experiment [2] (setting [8]) were -0.255 (inactive) and -2.84, respectively.
Turning to `CCCSc1nc(NC2CC2c2ccc(F)c(F)c2)c2nnn(C3CC(OCCO)C(O)C3O)c2n1` (stereo unspecified), the fold change in experiment [1] (setting [3]) is 0.894 (inactive); in experiment [1] (setting [4]) it was 0.998. The cell count in experiment [1] (setting [5]) stood at 6430; in experiment [1] (setting [6]), 7190. For the same compound, the z-score is -0.266 (inactive) in experiment [2] (setting [7]) and -0.123 in experiment [2] (setting [8]).
Turning to `Brc1ccc(C2CN3CCSC3=N2)cc1` (stereo unspecified), the values for the fold change in experiment [1] (setting [3]) and in experiment [1] (setting [4]) were 0.957 (inactive) and 0.301, respectively. The cell count in experiment [1] (setting [5]) worked out at 9050; in experiment [1] (setting [6]) it was 9460. Further, the z-score in experiment [2] (setting [7]) is -0.426 (inactive); in experiment [2] (setting [8]), -0.0963.
Regarding `CCC(C)Nc1cc(C(=O)NC2CC3CCC(C2)N3c2ccc(C(=O)C3CC3)cn2)c(C)cc1C(N)=O` (stereo unspecified), the fold change in experiment [1] (setting [3]) was 0.94 (inactive); in experiment [1] (setting [4]), 0.437. Moreover, the cell count in experiment [1] (setting [5]) is 2340; in experiment [1] (setting [6]) it was 2490. Also, the z-score was 2.2 (active) in experiment [2] (setting [7]) and -1.06 in experiment [2] (setting [8]).
For the compound `C=CCNC1=C2CC(C)CC(OC)C(O)C(C)C=C(C)C(OC(N)=O)C(OC)C=CC=C(C)C(=O)NC(=CC1=O)C2=O` (stereo unspecified), the fold change in experiment [1] (setting [3]) was 1.02 (inactive); in experiment [1] (setting [4]), 1.05. Further, the cell count in experiment [1] (setting [5]) was found to be 1870; in experiment [1] (setting [6]), 1820. Further, the z-score in experiment [2] (setting [7]) is 1.58 (inactive); in experiment [2] (setting [8]), -0.477.
On to `OCC1OC(Oc2ccc(O)cc2)C(O)C(O)C1O` (stereo unspecified), for which the fold change is 0.859 (inactive) in experiment [1] (setting [3]) and 1.01 in experiment [1] (setting [4]). Moreover, the cell count in experiment [1] (setting [5]) was determined as 7730; in experiment [1] (setting [6]) it was 9000. Moreover, the z-score in experiment [2] (setting [7]) is -0.228 (inactive); in experiment [2] (setting [8]), 0.468.
For the compound `COc1cc2c(cc1-c1c(C)noc1C)ncc1[nH]c(=O)n(C(C)c3ccccn3)c12` (stereo unspecified), the results for the fold change in experiment [1] (setting [3]) and in experiment [1] (setting [4]) were 0.947 (inactive) and 0.831, respectively. In addition, the cell count in experiment [1] (setting [5]) was 7600; in experiment [1] (setting [6]), 8030. Also, the figures for the z-score in experiment [2] (setting [7]) and in experiment [2] (setting [8]) were 0.365 (inactive) and -1.83, respectively.
Take `O=C(COc1ccc(C(=O)c2ccccc2)cc1)NC1CCN(Cc2ccccc2)CC1`: the values for the fold change in experiment [1] (setting [3]) and in experiment [1] (setting [4]) were 0.922 (inactive) and 0.78, respectively. Also, the cell count in experiment [1] (setting [5]) is 6930; in experiment [1] (setting [6]), 7520. Besides, the z-score in experiment [2] (setting [7]) is -0.391 (inactive); in experiment [2] (setting [8]) it was -0.791.
On to `CNC(C)C(=O)NC(C(=O)N1CCCC1C(=O)NC(C(=O)NCCCCCCNC(=O)C(NC(=O)C1CCCN1C(=O)C(NC(=O)C(C)NC)C1CCCCC1)C(c1ccccc1)c1ccccc1)C(c1ccccc1)c1ccccc1)C1CCCCC1` (stereo unspecified) (I: H-[NMeA][Chg]P[Dip] / II: H-[NMeA][Chg]P[Dip]; linker I:C-II:C via Hexamethylenediamine; configuration not given here), for which the fold change in experiment [1] (setting [3]) is 0.971 (inactive); in experiment [1] (setting [4]), 0.501. In addition, the cell count in experiment [1] (setting [5]) was 8750; in experiment [1] (setting [6]), 9000. Further, the z-score in experiment [2] (setting [7]) was -0.461 (inactive); in experiment [2] (setting [8]), -0.132.

The values are drawn from PubChem BioAssay.
